Assay results published in PubChem BioAssay (NCATS).
Some of the results follow. Results filed as inconclusive are left out. The source made the active and inactive calls. Calls follow the shape of the dose curve; as a rule, active = well fitted inhibition curve with a large enough effect; inconclusive = small, poorly fitted or top-dose-only effect, or effect the other way; inactive = no such curve, though single readings can be large or run the other way.

assay: qHTS Assay for Inhibitors of Fructose-1,6-bisphosphate Aldolase from Giardia Lamblia: Giardia lamblia growth inhibition (AID 2785); settings: Giardia lamblia trophozoite growth inhibition; series mostly up to 57.5 µM; activity change, negative = inhibition: at the top concentration;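 also: trophozoites exposed to compound for 48 h at 37 °C; nearly all actives have a fitted effect of over 70% in size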
From the text: NIH Chemical Genomics Center [NCGC]
NIH Molecular Libraries Probe Production centers Network [MLPCN]
Assay Provider: Osnat Herzberg, University of Maryland
The objective of this project is to obtain compounds that inhibit Giardia lamblia growth. G. lamblia is a human pathogen which afflicts impoverished nations; it is the most common cause of outbreaks of diarrhea in the United States. During the course of our study of potential drug targets in Giardia, we have identified the Class II (Zn2+ functions in electrophilic catalysis) fructose-1,6-bisphosphate aldolase (FBPA) as an excellent candidate for drug targeting. FBPA is a key glycolytic pathway enzyme, essential for G. lamblia survival. The human FBPA belongs to the Class I aldolases, which have a different substrate binding site structure and a radically different catalytic mechanism (employing a lysine-Schiff base intermediate). Therefore, affinity-based or mechanism-based inhibitors of the Giardia FBPA are expected not to interfere with the catalytic function of the human FBPA.
A glyceraldehyde-3-phosphate dehydrogenase/triose phosphate isomerase/NAD/arsenate coupled assay was adapted to the 1536-well HTP format for use in the primary screen. This was done by coupling it to a diaphorase/resazurin/resorufin reaction that can be monitored by fluorescence (excitation, 544 nm; emission, 590 nm). Compounds identified in this screen will be further evaluated by coupling the glycerol-3-phosphate/triose phosphate isomerase/NADH assay to a phenazine methosulfate/tetranitroblue tetrazolium color reaction. False positives due to the dehydrogenases and diaphorase inhibition will be eliminated, and selectivity assay will triage inhibitors of mammalian triose phosphate isomerase and the Class I FBPA. G. lamblia FBPA inhibitors identified by the in vitro analyses will be examined for growth inhibition of Giardia trophozoites, and for cytotoxicity in human cells.
This assay addresses whether hits in the primary screen can inhibit growth of giardia lamblia trophozoites.
Trophozoites of the G. lamblia isolate WB (33) were grown at pH 7.0 in modified TYI-S-33 medium. Detachment of trophozoites for preparation of inocula was achieved by chilling the cultures on ice for 20 min.
2uL/well media was dispensed per well into 1536-well white solid-bottom plates using a Multidrop Combi dispenser (Thermo Scientific). Subsequently, 23 nL/well compound solutions or DMSO controls were dispensed to the assay plates containing media via a pintool workstation (Kalypsys, San Diego) to avoid the potential contamination to the compound source plates. Unless otherwise noted, Giardia trophozoids suspended in media were dispensed as 100 cells/well in 4uL volumes. The plates were covered with plastic low-evaporation lids, individually sealed in Type A Bio-Bags and incubated at 37C for 48 hours. Following incubation, 4uL/well of ATPlite reagent was dispensed with a Multidrop Combi dispenser. The assay plates were briefly centrifuged at 1000 RPM and luminescence signal was detected on a ViewLux plate reader (PerkinElmer) after 20 min incubation at room temperature.
Keywords: Fructose-bisphosphate aldolase, FBPA , Giardia lamblia , Giardia, HTS, Inhibitors
% is scaled to controls: 0 for no effect and ±100 for the full control effect; potency is read from the fitted curve at half-maximal effect.

Activity change, negative = inhibition, inactive:
Cc1ccc(OCCCCc2c(C)n[nH]c2C)cc1 7.15% [at 10.4 µM]
Cc1cc(C)n(-c2ccc(Cl)c(C(=O)O)n2)n1 26.5%
O=[N+]([O-])c1cc([N+](=O)[O-])c2cccnc2c1O 25.3%
Cc1csc(NC(=O)CN2CCCCCC2)n1 1.38% [at 10.4 µM]
Cc1cccc(-c2nnc(SCC(=O)O)n2Cc2ccccc2)c1 6.79% [at 10.4 µM]
CN1C(=O)/C(=C\c2ccc(-c3ccccc3)o2)SC1=S -13.3% [at 38.3 µM]
CN1CCCc2cc(C#N)c(=O)[nH]c21 27.9%
Cc1cc(C)c2c(=O)[nH]c(SCC(=O)Nc3ccc(Br)cc3)nc2n1 -5.41%
COc1ccc(N=Nc2c(-c3ccc(OC)cc3)[nH]oc2=O)cc1 -15.5%
COCCN(C(=S)Nc1ccccc1OC)C1CCN(C(C)C)CC1 9.74%
Cc1nc(N2CCOCC2)sc1C(=O)NN 13.6%
COc1ccc(CN2CCN(Cc3ccc(OC)c(OC)c3OC)CC2)cc1 6.68% [at 10.4 µM]
CCN(CC(=O)NC(=O)NCc1ccccc1)Cc1nc2ccccc2c(=O)[nH]1 -29.8%
C=C(C)CNC(=S)N/N=C/c1ccccc1OCC(=O)O -11.7%
O=S(=O)(c1ccc(NC(=S)NN=C(C2CC2)C2CC2)cc1)N1CCOCC1 -9.73% [at 10.4 µM]
COc1ccccc1CN1CCN(Cc2cc(OC)c(OC)cc2OC)CC1 59.3%
COc1ccc(C(=O)NC(=S)N2CCCCC2c2cccnc2)cc1OC (stereo not given) -19.9%
O=C(Nc1nnc(-c2ccco2)o1)c1ccc(S(=O)(=O)N2CCOCC2)cc1 7.93% [at 10.4 µM]
CCN(CC(=O)Nc1ccc(S(=O)(=O)N2CCCC2)cc1)CC(=O)Nc1cccc(OC)c1 -24.9%
Cc1cnc(NC(=O)c2ccccn2)s1 -23.9% [at 10.4 µM]
O=C1CCCN1CCCNC(=S)Nc1ccc(F)c(Cl)c1 -14.2%
O=C(CSc1cccc[n+]1[O-])c1ccc(-c2ccccc2)cc1 -21.3%
Cn1nnc(NC(=S)NC(=O)c2ccccc2)n1 -3.64% [at 38.3 µM]
COC(=O)CC1=NN(c2nc(C)cc(C)n2)C(=O)C1 4.58% [at 38.3 µM]
CN(C)CCOc1ccc(Cl)cc1C(C)(C)C -6.56% [at 10.4 µM]
C=CCc1cc(C)ccc1OCCCn1ccnc1 5.83% [at 10.4 µM]
CN1CCN(CCCCOc2ccccc2-c2ccccc2)CC1 45.3%
CC(=O)NC1CCN(CC(=O)Nc2nccs2)CC1 -10.3% [at 10.4 µM]
Cc1nc2ccc(NC(=S)N3CCC(C)CC3)cc2nc1C -1.02%
COc1cc(CN2CCN(Cc3ccc(C)cc3)CC2)c([N+](=O)[O-])cc1OC -29.9%
O=C(CN1C(=O)COc2ccccc21)Nc1ccc(F)cc1 -19.4% [at 38.3 µM]
Cc1cccc(C)c1OCCN1CCOCC1 14.9% [at 10.4 µM]
COc1ccc(Cl)cc1C(=O)NNC(=O)c1nc2nc(C)cc(C)n2n1 -17.9%
COc1ccc(OC)c(Nc2nc(-c3ccc(O)c(O)c3)cs2)c1 -10.8% [at 10.4 µM]
Clc1cccc(CN2COc3c(cc(Cl)c4cccnc34)C2)c1 -13.7%
C=CCNC(=S)/N=c1/ccccn1Cc1ccccc1 3.99% [at 10.4 µM]
O=c1nc(N/N=C/c2ccco2)cn[nH]1 -5.51%
O=C(NC(=S)Nc1ncccn1)c1ccccc1Br -26.3% [at 38.3 µM]

Potency, active:
O=C(Nc1ccccc1Cl)O/N=C(/c1ccccc1)c1ccccn1 22.4 µM
Cc1nnc(N/N=C/c2ccccn2)[nH]c1=O 25.1 µM
